# Source: the supplement of paper PMC6555819
# What was measured:
# Assay in all cases: PBM binding z-score (relative to random genomic background probes); higher = stronger binding; sequences stand for … in GC…GCGATTGACAGCGTAGAATGAAGG
# [1] = tested on: FXR:RXRa (NR concentration 270 nM, RXRa partner concentration 90 nM)
# Procedure, shortened: (§1)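 Random background probes are the reference for binding z-scores. These scores derive from regression-normalized fluorescence on custom Agilent 4×180K protein-binding microarrays incubated 1 h with ligand-free nuclear receptor dimers. Binding was detected with antibodies against each partner (one per run).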
# [2] = tested on: LXRa:RXRa (NR concentration 270 nM, RXRa partner concentration 90 nM)
# Procedure, shortened: as §1
# [3] = tested on: LXRa homodimer (NR concentration 270 nM)
# Procedure, shortened: as §1
# [4] = tested on: LXRb:RXRa (NR concentration 270 nM, RXRa partner concentration 90 nM)
# Procedure, shortened: as §1
# [5] = tested on: LXRb homodimer (NR concentration 270 nM)
# Procedure, shortened: as §1
# [6] = tested on: PPARa:RXRa (NR concentration 270 nM, RXRa partner concentration 90 nM)
# Procedure, shortened: as §1
# [7] = tested on: PPARg:RXRa (NR concentration 180 nM, RXRa partner concentration 90 nM)
# Procedure, shortened: as §1
# [8] = tested on: PPARg:RXRa 270nM:90nM, anti-RXR (NR concentration 270 nM, RXRa partner concentration 90 nM)
# Procedure, shortened: as §1
# [9] = tested on: PPARg:RXRa 30nM:10nM, anti-RXR (NR concentration 30 nM, RXRa partner concentration 10 nM)
# Procedure, shortened: as §1
# [10] = tested on: PPARg:RXRa 90nM:30nM, anti-RXR (NR concentration 90 nM, RXRa partner concentration 30 nM)
# Procedure, shortened: as §1
# [11] = tested on: PPARg:RXRa DBDmut IVT, anti-RXR (DBD mutation: RXRa K156A/R161A, NR concentration 270 nM, RXRa partner concentration 90 nM)
# Procedure, shortened: as §1
# [12] = tested on: PPARg:RXRa IVT, anti-PPARg (NR concentration 270 nM, RXRa partner concentration 90 nM)
# Procedure, shortened: as §1
# [13] = tested on: PPARg DBDmut:RXRa IVT, anti-PPARg (DBD mutation: PPARg1 K132A/R137A, NR concentration 270 nM, RXRa partner concentration 90 nM)
# Procedure, shortened: as §1
# [14] = tested on: PPARg DBDmut IVT, anti-PPARg (DBD mutation: PPARg1 K132A/R137A, NR concentration 270 nM)
# Procedure, shortened: as §1
# [15] = tested on: PPARg homodimer (NR concentration 180 nM)
# Procedure, shortened: as §1
# [16] = tested on: PXR:RXRa (NR concentration 270 nM, RXRa partner concentration 90 nM)
# Procedure, shortened: as §1
# [17] = tested on: PXR homodimer (NR concentration 270 nM)
# Procedure, shortened: as §1
# [18] = tested on: RARa:RXR (NR concentration 270 nM, RXRa partner concentration 90 nM)
# Procedure, shortened: as §1
# [19] = tested on: RARa homodimer (NR concentration 270 nM)
# Procedure, shortened: as §1
# [20] = tested on: RARb:RXRa (NR concentration 270 nM, RXRa partner concentration 90 nM)
# Procedure, shortened: as §1
Sequence,PBM binding z-score [1],PBM binding z-score [2],PBM binding z-score [3],PBM binding z-score [4],PBM binding z-score [5],PBM binding z-score [6],PBM binding z-score [7],PBM binding z-score [8],PBM binding z-score [9],PBM binding z-score [10],PBM binding z-score [11],PBM binding z-score [12],PBM binding z-score [13],PBM binding z-score [14],PBM binding z-score [15],PBM binding z-score [16],PBM binding z-score [17],PBM binding z-score [18],PBM binding z-score [19],PBM binding z-score [20]
CAGCCTAGGTCAGGGCCAGTATGGGAGGAACGTT,1.41,0.705,-0.724,0.176,-1.05,2.06,0.648,0.825,-0.673,0.0186,0.702,1.59,-1.71,-1.33,0.437,0.196,-0.864,0.839,-0.701,3.43
CCGGCTGGGGCATAAGGTTACCATAAGCCAGCCC,-0.0908,1.73,-0.45,0.426,-1.54,1.11,0.631,1.5,-0.332,0.706,-0.781,0.196,-2.71,-2.08,1.02,0.131,-0.484,1.23,-0.82,1.62
AGAATGAGGTTTTTAAGATCAGGGAATTGCGGTC,-0.295,-0.436,-0.308,-0.234,-0.216,0.0197,0.144,0.00452,0.119,-0.139,0.514,0.257,0.355,-0.0253,-0.582,-0.38,-0.508,-0.216,0.273,0.0304
TCTCGGCGGACACGAAGGTCAGAGCTTTCCAGAG,0.592,0.668,0.198,0.454,-1.37,1.5,0.0295,1.04,1.16,1.08,0.413,0.291,-0.613,-1.55,0.53,1.09,-0.42,1.09,-0.212,2.45
ATCTCTAGGTAACCAAGTTCATTGAATGCCGAAC,0.729,2.12,2.71,1.66,1.1,2.14,1.04,1.24,0.578,0.937,3.59,3.08,1.78,1.57,1.37,3.97,7.05,1.72,1.19,1.75
GATACAGGGTTAGCTAGAGGCCAGAGTATGGAAA,0.0111,0.711,-0.451,0.181,-0.961,0.87,0.379,0.0848,-0.37,-0.205,-0.257,0.231,-0.237,-1.22,0.107,0.293,-0.052,0.625,-0.595,1.07
CCTCGAAGGACAGAAGGTCAGAGCTGTCCGCTTT,1.13,1.56,0.132,1.28,-0.573,1.83,0.0228,0.429,-0.598,0.107,-0.0695,-0.0413,-0.921,-1.97,1.14,1.08,-0.321,1.83,0.748,3.06
GCTCGGAGGGCAAGGTCAGAGCTTTGTCCGTAGA,2.16,2.05,-0.485,1.26,-1.03,3,1.23,2,-0.62,0.771,0.731,1.11,-2.58,-1.43,2.03,2.07,-0.437,2.52,-0.775,3.76
GATACAGGGTCAGCTAGAGGCGAGAGTATGGAAA,4.63,2.33,-0.47,2.27,-0.792,4.46,3.77,3.24,1.08,1.87,1.45,2.17,-0.6,-0.459,1.77,2.25,-0.498,3.52,0.0279,4.1
CGTCCAAGGTCAAAGGAGGTCAGTGAAGACAGAT,7.79,7.44,4.18,5.88,1.51,6.08,5.84,5.46,2.75,4.81,3.19,4.71,0.585,-0.349,3.39,6.84,3.62,5.79,0.875,5.6
TCTACTAGTTGAAGGGCAACCGACGAGTCCGTTT,0.338,0.156,-0.296,0.212,-0.37,0.726,0.214,1.58,3.03,2.48,1.69,0.294,0.093,-0.701,0.312,0.458,0.108,0.275,-0.569,1.27
GCTAGCAGGCCATGTGGGTCACTCAATGACGGGC,-0.267,-0.154,-0.643,-0.292,-1.04,1.58,1.31,1.18,-0.316,0.415,2.25,3.4,-0.133,-0.744,-0.23,0.289,-0.533,0.567,-0.664,1.26
GCTAGCAGCCCATTTGGGTCACTCAATGACGGGC,-0.281,-0.586,-0.832,-0.285,-0.892,0.853,0.291,0.0178,-0.724,-0.506,-0.167,0.995,-0.831,-1.56,-0.798,-0.106,-0.918,0.359,-1.15,0.893
AGTCAAAGTTCATCTAGGTAAGGTAAGATATGCT,6.12,6.16,5.26,4.05,1.73,5.02,6.22,6.34,3.3,5.66,0.598,3.32,1.53,0.676,3.1,5.24,5.75,3.9,1.68,4.91
ATCGAAAGGTCCTGAGGTGAGTATACAGAAAGGC,0.12,0.275,-0.698,0.248,-0.388,1.21,0.686,0.415,0.534,1.08,-0.172,0.777,0.834,0.602,0.413,0.102,-0.0977,0.895,0.0282,1.12
TGTTGTAGATCAGCAGGTTAAGAAAGCTGGCCAA,-0.297,-0.297,-0.591,-0.397,-0.822,-0.205,-0.588,0.116,-0.287,-0.0252,-1.12,-0.254,-0.00533,-1.02,-0.701,-0.454,-0.604,-0.71,-0.587,-0.157
TCTCGGAGGAGACGAAGGTCAGAGCTTTCCAGAG,0.255,0.507,-0.124,0.569,-1.39,1.62,-0.069,1.26,1.84,1.51,0.916,-0.157,-0.48,-1.43,0.692,1.01,-0.222,1.5,-0.817,2.37
TGAATGCGGTTAAAGATCAGGGAACGTGGCGTCG,-0.28,-0.16,-0.66,-0.519,-0.199,1.25,1.64,3.54,1.66,2.98,-0.715,0.725,0.416,0.69,0.0368,-0.493,-0.492,-0.11,-0.405,0.315
ACAGACAGGTGATGCAGGTAACTCAGGCTATCAT,-0.0955,-0.176,-0.459,-0.222,-0.442,0.00895,0.577,-0.188,-0.309,-0.256,0.0988,0.729,0.0271,0.231,0.328,-0.33,0.04,-0.107,0.231,-0.0709
GATACCGGGTCAGCTAGAGGCCAGAGTATGGAAA,2.65,1.51,-0.9,1.21,-1.03,3.5,2.92,2.42,0.487,1.18,0.693,2.49,-0.62,-0.769,1.94,2.41,-0.56,3.53,-0.152,3.28
TTACCAATGTGAGCTGAGGTCGTTGATCCAACTC,0.612,0.222,-0.15,0.408,-0.727,0.851,-0.119,0.638,0.496,0.42,-0.252,-0.0612,0.679,-0.281,-0.49,2.46,0.562,1.53,-0.185,0.439
ACTAGTAGGCCAAGTTTGGGTCACTCAAACAAAG,0.368,0.0962,-0.261,0.884,-0.17,2.34,2.17,2.27,0.504,1.13,5.38,4.97,0.793,0.699,0.944,0.935,-0.0858,1.74,-0.227,2.11
AGAATGAGGTTATTAAGATCAGTGAATTGCGGTC,1.66,1.74,0.236,1.27,0.0793,2.7,1.43,1.81,0.385,0.958,3.14,2.61,0.948,0.175,1.22,1.37,0.788,1.35,0.44,1.31
CGTCCAAGGTCAAGGTTAGTGAAAGAGACTCGAA,6.97,5.24,0.37,3.88,0.41,5.63,5.02,5.18,2.08,4.2,3.18,3.79,0.923,0.146,2.5,3.81,0.691,4.34,0.992,5.07
GCTGCTAGGTCAACTGATGGTCAGGTAAAGCTCG,4.16,2.9,0.318,2.37,0.0406,3.7,2.95,3.33,0.765,1.9,4.69,4.23,-0.376,-0.724,2.17,1.83,-0.677,3.15,0.327,4.45
TCTCGGAGGACACGAAAGGTAAGAGCTCGACATC,0.311,-0.0644,-0.636,-0.242,-1.12,0.039,0.278,0.941,2.19,1.28,1.28,-0.239,-1.14,-1.23,-0.641,-0.211,-0.673,-0.135,-0.792,1.59
CGACCTAGGTCAAGGACAGTGAATCTCCGCACGC,4.5,2.95,-0.0211,2.07,-0.684,3.94,3.55,3.19,0.64,1.86,4.04,3.83,0.362,-0.346,2.36,1.6,-0.248,2.45,0.805,4.13
CCGAGTGGGGCATAAGGTTACCATAAGCCAGCCC,0.498,1.86,-0.512,0.83,-1.04,2.05,2.19,3.09,1.06,2.66,2.28,2.81,-1.47,-1.33,0.587,0.569,-0.243,1.27,-0.802,1.35
TCGAGTAGGTTAGGGGCATTCGGAATGGCGTCGA,0.123,0.347,-0.32,0.736,-0.712,1.06,0.477,2.22,1.15,1.51,1.94,1.69,-0.634,-0.223,0.203,0.507,-0.0899,0.497,-0.724,1.09
